The full data set covers some 7,900 targets. This sample favours those with a hit. About 0.6% of all pairs of compound and target were hits.
The targets below were run with CN1CCc2c(c3ccccc3n2Cc2ccc(C(=O)NO)cc2)C1 [Tubastatin A] (assay: log2 fold change, soluble protein after heating vs DMSO (PISA); higher = thermal stabilisation; K562 cells, 10 uM, 30 min; active = over 0.2 and 3.5 SD of the protein, either way, in both replicates (recomputed)).
Method in brief: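 K562 cells (2×10^6 cells/mL) were treated with 10 μM compound for 30 min, and aliquots were heated for 3 min over 48°C-58°C. Pooled aliquots were extracted in PBS with 0.5% NP-40 at 4°C, and the supernatant after 21,000xg for 90 min was measured by TMTpro 16plex LC-MS/MS with channel sums equalised. Reported thermal stability, relative to control samples and from duplicates, is a log2 fold change.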

Chain of UniProt Q9BUK6 (Q9BUK6 whole entry, looked up): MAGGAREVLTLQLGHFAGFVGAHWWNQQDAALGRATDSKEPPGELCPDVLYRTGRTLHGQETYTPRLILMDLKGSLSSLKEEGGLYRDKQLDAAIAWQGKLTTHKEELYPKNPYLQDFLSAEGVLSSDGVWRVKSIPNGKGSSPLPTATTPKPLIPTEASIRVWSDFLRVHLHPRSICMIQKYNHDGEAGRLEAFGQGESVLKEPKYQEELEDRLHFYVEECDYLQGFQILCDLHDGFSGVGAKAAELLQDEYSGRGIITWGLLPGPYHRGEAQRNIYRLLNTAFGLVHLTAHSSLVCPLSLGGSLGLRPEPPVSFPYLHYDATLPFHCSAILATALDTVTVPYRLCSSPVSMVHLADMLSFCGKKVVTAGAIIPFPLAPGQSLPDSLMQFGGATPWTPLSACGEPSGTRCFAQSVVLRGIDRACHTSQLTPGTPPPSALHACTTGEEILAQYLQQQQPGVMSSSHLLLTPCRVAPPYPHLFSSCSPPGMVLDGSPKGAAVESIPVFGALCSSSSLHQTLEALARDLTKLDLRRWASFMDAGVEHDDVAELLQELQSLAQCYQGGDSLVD
Chain of UniProt Q8WVJ2 (Q8WVJ2 whole entry, looked up): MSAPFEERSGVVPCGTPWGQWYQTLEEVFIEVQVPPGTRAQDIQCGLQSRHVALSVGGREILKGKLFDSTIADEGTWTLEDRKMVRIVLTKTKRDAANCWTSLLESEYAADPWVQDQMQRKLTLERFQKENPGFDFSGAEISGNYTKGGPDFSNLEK
Chain of UniProt Q99747 (Q99747 whole entry, looked up): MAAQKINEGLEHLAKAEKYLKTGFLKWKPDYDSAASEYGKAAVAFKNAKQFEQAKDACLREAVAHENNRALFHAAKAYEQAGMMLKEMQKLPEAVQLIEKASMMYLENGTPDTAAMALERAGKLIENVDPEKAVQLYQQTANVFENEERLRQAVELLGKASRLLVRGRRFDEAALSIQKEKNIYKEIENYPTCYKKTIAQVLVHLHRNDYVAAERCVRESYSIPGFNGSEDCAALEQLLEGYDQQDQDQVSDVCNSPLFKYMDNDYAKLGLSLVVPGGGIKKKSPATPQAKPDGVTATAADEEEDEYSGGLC
Chain of UniProt Q92621 (Q92621 whole entry, looked up): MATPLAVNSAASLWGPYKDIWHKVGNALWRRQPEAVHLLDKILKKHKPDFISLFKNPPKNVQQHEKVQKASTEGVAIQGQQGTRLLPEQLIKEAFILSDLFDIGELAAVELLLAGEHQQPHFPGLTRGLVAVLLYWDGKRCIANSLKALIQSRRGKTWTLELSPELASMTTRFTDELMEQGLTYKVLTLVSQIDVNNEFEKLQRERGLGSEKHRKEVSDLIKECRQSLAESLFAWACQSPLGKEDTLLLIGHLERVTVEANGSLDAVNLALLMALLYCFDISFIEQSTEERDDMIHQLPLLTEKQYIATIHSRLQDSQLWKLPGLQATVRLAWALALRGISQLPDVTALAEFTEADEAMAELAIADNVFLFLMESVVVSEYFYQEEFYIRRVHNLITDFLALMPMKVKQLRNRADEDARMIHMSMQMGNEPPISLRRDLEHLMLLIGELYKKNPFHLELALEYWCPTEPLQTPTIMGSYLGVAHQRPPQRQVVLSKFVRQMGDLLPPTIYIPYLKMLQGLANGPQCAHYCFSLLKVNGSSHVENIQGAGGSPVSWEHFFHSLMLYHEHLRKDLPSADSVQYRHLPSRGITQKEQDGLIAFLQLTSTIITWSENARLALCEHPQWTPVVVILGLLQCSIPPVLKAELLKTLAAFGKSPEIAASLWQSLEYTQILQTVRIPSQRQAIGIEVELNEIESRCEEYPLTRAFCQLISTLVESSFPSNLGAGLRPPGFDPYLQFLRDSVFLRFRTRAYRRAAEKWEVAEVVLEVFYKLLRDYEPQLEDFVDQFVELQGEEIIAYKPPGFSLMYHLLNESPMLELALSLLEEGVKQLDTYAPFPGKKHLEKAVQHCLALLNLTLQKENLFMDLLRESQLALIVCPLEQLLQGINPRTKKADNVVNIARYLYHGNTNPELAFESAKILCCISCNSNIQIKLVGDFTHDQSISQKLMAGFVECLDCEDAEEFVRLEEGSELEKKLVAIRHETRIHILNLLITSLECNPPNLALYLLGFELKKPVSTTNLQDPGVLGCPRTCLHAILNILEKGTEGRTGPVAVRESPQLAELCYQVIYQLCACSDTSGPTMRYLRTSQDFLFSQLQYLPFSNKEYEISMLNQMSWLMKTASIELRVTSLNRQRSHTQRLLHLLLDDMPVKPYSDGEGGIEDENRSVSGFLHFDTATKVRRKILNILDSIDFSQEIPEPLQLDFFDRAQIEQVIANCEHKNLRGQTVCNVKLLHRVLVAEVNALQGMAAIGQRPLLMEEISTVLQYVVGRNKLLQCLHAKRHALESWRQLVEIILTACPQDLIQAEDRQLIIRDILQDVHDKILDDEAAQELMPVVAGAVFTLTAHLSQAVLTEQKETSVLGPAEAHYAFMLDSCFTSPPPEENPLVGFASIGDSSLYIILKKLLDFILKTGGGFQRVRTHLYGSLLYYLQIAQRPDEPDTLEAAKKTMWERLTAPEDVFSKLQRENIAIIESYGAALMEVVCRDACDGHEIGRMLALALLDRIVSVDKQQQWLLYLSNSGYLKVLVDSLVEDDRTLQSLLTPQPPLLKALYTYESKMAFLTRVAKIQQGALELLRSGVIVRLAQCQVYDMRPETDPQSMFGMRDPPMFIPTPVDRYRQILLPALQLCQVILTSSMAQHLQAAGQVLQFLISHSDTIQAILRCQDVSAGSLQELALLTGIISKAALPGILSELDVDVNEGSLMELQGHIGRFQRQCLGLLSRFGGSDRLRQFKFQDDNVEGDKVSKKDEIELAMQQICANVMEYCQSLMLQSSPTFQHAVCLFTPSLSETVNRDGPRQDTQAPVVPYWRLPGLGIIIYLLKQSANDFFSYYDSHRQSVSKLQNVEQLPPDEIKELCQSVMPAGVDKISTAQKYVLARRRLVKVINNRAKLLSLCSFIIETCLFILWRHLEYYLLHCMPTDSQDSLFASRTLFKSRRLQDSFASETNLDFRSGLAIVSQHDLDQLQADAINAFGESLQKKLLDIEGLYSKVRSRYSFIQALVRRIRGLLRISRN
Chain of UniProt Q13952 (Q13952 whole entry, looked up): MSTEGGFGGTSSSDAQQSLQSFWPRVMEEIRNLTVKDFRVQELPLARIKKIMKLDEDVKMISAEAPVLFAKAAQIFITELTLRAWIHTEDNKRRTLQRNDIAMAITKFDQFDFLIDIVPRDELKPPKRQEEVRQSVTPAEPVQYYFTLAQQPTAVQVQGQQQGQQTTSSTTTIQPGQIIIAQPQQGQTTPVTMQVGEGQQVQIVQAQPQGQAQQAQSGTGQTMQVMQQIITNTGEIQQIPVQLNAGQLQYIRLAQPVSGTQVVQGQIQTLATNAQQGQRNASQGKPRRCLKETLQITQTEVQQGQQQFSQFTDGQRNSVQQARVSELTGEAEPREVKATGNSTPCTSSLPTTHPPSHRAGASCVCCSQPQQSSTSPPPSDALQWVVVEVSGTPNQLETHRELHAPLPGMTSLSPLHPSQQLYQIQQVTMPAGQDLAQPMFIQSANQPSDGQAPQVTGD
Chain of UniProt Q92692 (Q92692 whole entry, looked up): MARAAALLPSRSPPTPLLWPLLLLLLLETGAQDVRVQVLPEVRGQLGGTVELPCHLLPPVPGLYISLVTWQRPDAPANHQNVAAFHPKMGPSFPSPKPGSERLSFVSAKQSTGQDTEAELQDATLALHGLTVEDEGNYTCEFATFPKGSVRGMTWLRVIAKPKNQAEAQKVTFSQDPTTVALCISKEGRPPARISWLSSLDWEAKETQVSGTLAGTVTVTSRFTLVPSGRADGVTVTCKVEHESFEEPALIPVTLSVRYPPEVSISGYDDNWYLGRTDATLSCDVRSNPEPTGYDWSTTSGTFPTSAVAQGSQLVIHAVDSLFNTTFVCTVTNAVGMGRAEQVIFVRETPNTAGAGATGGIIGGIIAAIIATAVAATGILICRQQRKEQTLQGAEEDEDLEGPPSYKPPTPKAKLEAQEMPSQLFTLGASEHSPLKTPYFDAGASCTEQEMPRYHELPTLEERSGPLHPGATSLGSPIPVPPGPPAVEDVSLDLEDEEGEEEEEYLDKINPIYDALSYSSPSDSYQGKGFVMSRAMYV
Chain of UniProt Q9BW27 (Q9BW27 whole entry, looked up): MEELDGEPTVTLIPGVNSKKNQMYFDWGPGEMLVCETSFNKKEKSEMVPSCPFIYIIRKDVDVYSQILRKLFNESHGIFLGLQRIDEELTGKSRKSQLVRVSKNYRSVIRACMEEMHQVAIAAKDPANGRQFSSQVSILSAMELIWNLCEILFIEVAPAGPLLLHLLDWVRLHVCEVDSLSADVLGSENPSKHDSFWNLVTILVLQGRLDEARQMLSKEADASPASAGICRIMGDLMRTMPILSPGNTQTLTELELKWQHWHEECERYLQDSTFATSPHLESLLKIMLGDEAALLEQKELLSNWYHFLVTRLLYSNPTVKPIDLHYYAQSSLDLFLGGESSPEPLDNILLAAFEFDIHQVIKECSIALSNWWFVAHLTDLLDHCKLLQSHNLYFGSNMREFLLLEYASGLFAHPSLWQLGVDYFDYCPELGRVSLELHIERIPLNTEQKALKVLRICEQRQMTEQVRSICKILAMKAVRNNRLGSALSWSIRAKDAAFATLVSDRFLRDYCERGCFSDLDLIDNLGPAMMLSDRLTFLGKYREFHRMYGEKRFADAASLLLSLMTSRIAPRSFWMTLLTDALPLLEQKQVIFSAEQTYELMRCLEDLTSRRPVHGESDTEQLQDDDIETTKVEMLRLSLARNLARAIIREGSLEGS
Chain of UniProt O00483 (O00483 whole entry, looked up): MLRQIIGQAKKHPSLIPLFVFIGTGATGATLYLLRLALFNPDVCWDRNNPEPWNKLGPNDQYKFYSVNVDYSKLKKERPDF

log2 fold change, inactive:
NUDCD2 (UniProt Q8WVJ2) 0.051
NA, A0A096LPI6 -0.037
NAP1L1 (UniProt P55209) -0.008
NCL (UniProt P19338) 0.148
NUP107 (UniProt P57740) 0.067
MRPL46 (UniProt Q9H2W6) 0.037
MRPS22 (UniProt P82650) -0.006
MSTO1 (UniProt Q9BUK6) 0.023
NOL11 (UniProt Q9H8H0) -0.08
NFYC (UniProt Q13952) -0.021
MTMR14 (UniProt Q8NCE2) 0
NISCH (UniProt Q9Y2I1) -0.022
NAPG (UniProt Q99747) 0.048
NDUFA4 (UniProt O00483) -0.029
NUMB (UniProt P49757) -0.014
MRPS18B (UniProt Q9Y676) 0.125
NUP85 (UniProt Q9BW27) -0.001
MTHFD1 (UniProt P11586) -0.009
NOSIP (UniProt Q9Y314) 0.199
NECTIN2 (UniProt Q92692) -0.013
NUP205 (UniProt Q92621) 0.023
NFATC2IP (UniProt Q8NCF5) 0.012
NRF1 isoform 4 (UniProt Q16656) 0.015
MRPS12 (UniProt O15235) -0.02
